Compounds with a hit are over-represented: about 12% of the library has one in this group of screens.
Shiga toxin inh: blocks Shiga toxin action in Vero cells | Vero cells, Shiga toxin protein synthesis inhibition reporter | inhibition, % at 38.7 µM | 290,000 tested, 9.2% active | AID 2315; in the data active = inhibition mostly above about 28%, no sharp cut-off; inactive = mostly below about 43%; also: 0% is about no effect
FMDV antiviral: antivirals against foot and mouth disease virus. FMDV antiviral cell-based qHTS. Potency, µM (top dose mostly 57.9 µM), without a hit: at the highest dose activity change, negative = inhibition, actives largely listed as inhibitors. 410,000 tested, 1.2% active; calls by dose curve; tested in HEK293T cells; also: read-out not given here; potency is read from the fitted curve at half-maximal effect; % is scaled to controls: 0 for no effect and ±100 for the full control effect; nearly all actives have a fitted effect of over 45% in size
CHX counter: counter-screen for Shiga toxin inhibitors: cycloheximide protein synthesis inhibition. cell reporter, cycloheximide protein synthesis inhibition counterscreen. max response, %. 300,000 tested, 12% active. AID 2314; in the data active = max response mostly above about 13%, no sharp cut-off; inactive = mostly below about 14%; also: read at 38.3 µM for the half of the compounds with a filed dose; 0% is about no effect
Sm TGR inh: inhibitors of Schistosoma mansoni thioredoxin glutathione reductase; Q962Y6; purified TGR, DTNB reduction, TNB absorbance 405 nm; Potency, µM (titrated, usually from 114 µM), inactives show at the top dose activity change, negative = inhibition, actives largely listed as inhibitors; 360,000 tested, 3% active; AID 485364; active = well fitted inhibition curve with a large enough effect; also: potency is read from the fitted curve at half-maximal effect; % is scaled to controls: 0 for no effect and ±100 for the full control effect; nearly all actives have a fitted effect of over 60% in size
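Kinetic colorimetric format: TGR-catalysed, NADPH-driven DTNB reduction monitored via TNB absorbance. Enzyme dispensed at 20 nM; compound exposure 15 min at room temperature before reaction start.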
Numbers without * were called inactive; ! = a repeat was not active.

Screening CC(/C=N/NC(=O)c1cc(C(C)(C)C)[nH]n1)=C\c1ccccc1 returned Shiga toxin inh 11, FMDV antiviral -22%, CHX counter 2 and Sm TGR inh 2%.
For COc1ccc(CCc2nnc(CCC(=O)NCC3CCCO3)o2)cc1 (centres undefined) the results were Shiga toxin inh 13, FMDV antiviral 9%, CHX counter 7 and Sm TGR inh 1%.
For O=C(NCCCN1CCOCC1)c1cc(-c2ccc(O)cc2)on1 the results were Shiga toxin inh 19, FMDV antiviral 12%, CHX counter 2 and Sm TGR inh 0%.
For Cc1cc(C)nc(N/N=C/c2sccc2C)n1 the results were Shiga toxin inh 77*, FMDV antiviral 62%, CHX counter 26* and Sm TGR inh -14%.
Cc1ccccc1OCC(=O)Nc1c(C)ccc2nsnc12 was read as FMDV antiviral -26% and Sm TGR inh 4%.
Screening COCC(=O)N1CCC(Oc2ccc(C(=O)NC3Cc4ccccc4C3)cc2)CC1 returned Shiga toxin inh 55*, FMDV antiviral inconclusive, CHX counter 27* and Sm TGR inh -24%.
For CN(Cc1cnn(C)c1)C(=O)c1cc(COc2c(F)cccc2F)on1 the results were Shiga toxin inh 46, FMDV antiviral 32%, CHX counter 19* and Sm TGR inh 4%.
For Cc1cccc(NC(=O)CSc2nc3ccccc3c3nc(CCn4cncc4C)nn23)c1 the results were FMDV antiviral inconclusive and Sm TGR inh -3%.
COc1ccc(CNc2ccc(C)cc2)cc1Br was read as Shiga toxin inh 43*, FMDV antiviral 16%, CHX counter 23* and Sm TGR inh -3%.
`COc1ccc(-c2noc(-c3ccc(N4CCC(C)CC4)c([N+](=O)[O-])c3)n2)cc1OC` gave FMDV antiviral 0% and Sm TGR inh -23%.
Nc1nc(N)c(N=O)c(OCC2CCCCC2)n1 was read as Shiga toxin inh 41*!, FMDV antiviral -12%, CHX counter 21* and Sm TGR inh 2%.
CC(C)(C)OC(=O)N1CCC(C(=O)Nc2cccc(C(=O)NCCCCc3ccccc3)c2)CC1 was read as FMDV antiviral 18µM*.
For COc1cc(OC)c2c(-c3cccc(-c4ccc(N(C)C)cc4)c3)cc(=O)oc2c1 the results were Shiga toxin inh active, FMDV antiviral -6% and CHX counter 37*.
For Cc1ccc2[nH]c(C(=O)N/N=C/c3ccccc3O)c(C)c2c1 the results were Shiga toxin inh 61*, FMDV antiviral 82%, CHX counter 25* and Sm TGR inh -10%.
COc1ccccc1N1CCN(c2ncc3c(n2)CCN(Cc2ccccc2F)C3)CC1 was read as FMDV antiviral -12% and Sm TGR inh -6%.
Screening O=C(Cc1cccs1)NCc1cccc(Cl)c1 returned Shiga toxin inh 89*, FMDV antiviral 53%, CHX counter 41* and Sm TGR inh 1%.
COc1cccc(NC(=S)N(CCc2ccc(OC)c(OC)c2)Cc2ccccn2)c1 was read as Shiga toxin inh -7, FMDV antiviral -12%, CHX counter 1 and Sm TGR inh 10%.
CCCCOc1cccc(C(=O)NC(=S)Nc2cccnc2)c1 was read as Shiga toxin inh -4, FMDV antiviral -4%, CHX counter 10 and Sm TGR inh -17%.
Screening c1ccc(OCCOCCSc2ncccn2)cc1 returned Shiga toxin inh 45, FMDV antiviral 30%, CHX counter 20* and Sm TGR inh 4%.
Screening CCn1c(NCc2ccc3c(c2)OCO3)nc2ccccc21 returned Shiga toxin inh 73, FMDV antiviral 43%, CHX counter 22* and Sm TGR inh 11%.
Cc1nc2ccccn2c1C(=O)NNC(=S)Nc1ccc(Cl)cc1 was read as Shiga toxin inh 19*, FMDV antiviral -18%, CHX counter -1 and Sm TGR inh -9%.
Screening COCCN=C1Sc2nc3ccc(C)cc3cc2CN1Cc1ccco1 returned Shiga toxin inh 114*, FMDV antiviral 0%, CHX counter 52* and Sm TGR inh -12%.
For Cc1ccc(C)c(NC(=O)Cc2coc3cc(C)cc(C)c23)c1 the results were FMDV antiviral -8% and Sm TGR inh -3%.
CC1CC(OC(=O)C(O)c2ccccc2)CC(C)(C)C1 (centres undefined) was read as Shiga toxin inh 12 and CHX counter -6.
COc1cccc(NC(=O)CSc2nc3c(sc4ccccc43)c(=O)n2CCN(C)C)c1 was read as Shiga toxin inh -12, FMDV antiviral -9%, CHX counter -8 and Sm TGR inh 4%.
